Shown are actives, neighbours in structure and some others; about 19% of the full set was active somewhere.
IL-1B inflam inh = inflammasome signaling inhibition, IL-1 beta readout; THP-1 LPS/ATP IL-1B secretion, AlphaLISA, 16 h; active compounds read low; 360,000 compounds, 4.7% hits; activity change, % at 57.5 µM; in the data active means activity change below about -50%; inconclusive means mostly about -30% to -49%; further: on the % scale 0 is the no-effect control and ±100 the full control effect
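THP-1 cells pretreated 1 hr with compounds (up to 57.5 uM final), then stimulated with LPS (250 ng/mL final) plus ATP (1.25 mM final); secreted IL-1B measured by AlphaLISA after 16 hr, decreased signal indicating inhibition.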
SW480 rereplic = induces DNA re-replication in SW480 colon adenocarcinoma cells; SW480 DNA re-replication, Hoechst DNA content imaging, 48 h; Potency, µM (highest dose often 46.1 µM), without a hit: at the top dose re-replication activation, most hits filed as activators; 340,000 compounds, 1.8% hits; AID 624297; further: potency means the concentration at half of the fitted maximal effect; % of control where 0% means no effect; nearly all actives have a fitted effect of over 55% in size
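Image-based read-out: total Hoechst fluorescence of nuclei (405 nm excitation, 500-530 nm emission), with hits raising the fraction of high-intensity nuclei. SW480 colon cells incubated 48 hr with compounds at 37 C.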
MCF10A rerep = DNA re-replication induction in MCF 10a cells. 350,000 compounds, 2.9% hits. Potency, µM (top dose mostly 46.1 µM), for inactives: top-dose activity, positive = re-replication, hits mostly activators. MCF 10A DNA re-replication, Hoechst nuclear intensity, 48 h; further: potency means the concentration at half of the fitted maximal effect; % of control where 0% means no effect; nearly all actives have a fitted effect of over 50% in size
Chronic BCR inh = blocks chronic active B-cell receptor signaling. ABC-DLBCL IkBa-CBG/CBR reporter, luminescence ratio, 4 h. Potency, µM (series often up to 46.1 µM), for the others: at the highest dose activity change, negative = inhibition, most hits filed as inhibitors. 340,000 compounds, 0.05% hits. AID 493014; active means well fitted inhibition curve with a large enough effect in the signal ratio, with a control signal flat, not every such curve was filed as active; inconclusive means small, poorly fitted or top-dose-only effect, or effect the other way, or a change in a side signal; the % refers to the signal ratio;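 further: potency means the concentration at half of the fitted maximal effect; plate controls were basal doxycycline-induced cells for no effect and cells given 10 µM MG132 for full effect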
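Cell line TMD8 (human ABC DLBCL), stably expressing tet-inducible CBG68-IkBa fusion and CBR; IMDM/0.5% FBS; cpd up to 46 uM; dox induction, 4 h, 37C/5% CO2; dual luminescence; green/red ratio; MG132 control.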
TDP1 cell noCPT = qHTS for Inhibitors of human tyrosyl-DNA phosphodiesterase 1 (TDP1): qHTS in cells in absence of CPT | DT40 Tdp1-/- hTDP1 cells, no CPT, ATP luminescence, 48 h | Potency, µM (series often up to 46.2 µM), for inactives: at the highest dose activity change, negative = growth inhibition, actives largely listed as inhibitors | 420,000 compounds, 15% hits | AID 686978, 2013; further: potency means the concentration at half of the fitted maximal effect; on the % scale 0 is the no-effect control and ±100 the full control effect; nearly all actives have a fitted effect of over 55% in size
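Compound effects on proliferation are scored in DT40 Tdp1-/-;hTDP1 cells in the absence of CPT. ATP levels (CellTiter-Glo luminescence) are recorded after a ≥48 hr, 37 °C incubation.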
DT40 TDP1 CPT = growth inhibition of DT40 Tdp1-/-;hTDP1 cells with camptothecin (screen for TDP1 inhibitors); Potency, µM (doses to about 46.2 µM), for the others: top-dose activity change, negative = growth inhibition, hits mostly inhibitors; 420,000 compounds, 12% hits; chicken DT40 Tdp1-/-;hTDP1 cells + 20 nM CPT, ATP luminescence, 48 h; further: potency means the concentration at half of the fitted maximal effect; on the % scale 0 is the no-effect control and ±100 the full control effect; nearly all actives have a fitted effect of over 55% in size
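Chicken DT40 Tdp1-/- cells stably complemented with human TDP1 were seeded at 400 cells/well in medium containing 20 nM camptothecin, exposed to pin-transferred compounds, and grown at 37 °C for at least 48 hr. Viability was read as ATP luminescence.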
The depositor's hits bear a star; i = inactive; ? = inconclusive; / = no result shown; [ ] = dose if it differs, or a comment. Unless noted, the call rests on the fitted dose curve; in most records, active means well fitted curve in the direction sought with a large enough effect; inconclusive means small, poorly fitted or top-dose-only effect, or another doubt; inactive means no such curve, though single readings can be large; an effect the other way counts as inactive or inconclusive.

SMILES	IL-1B inflam inh	SW480 rereplic	MCF10A rerep	Chronic BCR inh	TDP1 cell noCPT	DT40 TDP1 CPT
CCc1ccccc1NC(=O)CSc1nc2n[nH]c(C)c2c(=N)n1-c1ccc(OC)cc1	?	-1%	2%	2%	8.2µM*	9.2µM*
O=C(CSc1nnc(SCc2ccc(Cl)cc2)s1)N/N=C/c1ccccc1C(=O)O	?	2%	-4%	0%	?	-16%
CC(=O)Nc1ccc(CN2CCc3c([nH]c4ccccc34)C2C(C)(C)C)cc1 (configuration not stated)	28	1%	6%	-10%	-19%	-28%
O=c1[nH]c(=S)[nH]c2nccnc12	4	-25%	-24%	/	-16%	-3%
CC1=C/C(=C(/c2cc(C)c(O)c(Br)c2)c2ccccc2S(=O)(=O)O)C=C(Br)C1=O	-71*	-35%	-1%	?	?	?
CC(C)CN(C(=O)COC(=O)Cc1c[nH]c2ccccc12)c1c(N)n(Cc2ccccc2)c(=O)[nH]c1=O	-9	9%	2%	0%	0%	?
CNc1nc(NCc2ccco2)c2ccccc2n1	/	/	/	/	16µM*	10µM*
COc1ccc(NC(=S)N/N=C/c2cccn2Cc2ccc(F)cc2Cl)cc1	17	-4%	?	4%	10µM*	23µM*
Nc1c(N(Cc2ccccc2)C(=O)COc2ccc(F)cc2Cl)c(=O)[nH]c(=O)n1Cc1ccccc1	2	8%	?	5%	-23%	?
COCC(=O)Nc1ccc(OC)c(Cl)c1	-4	7%	-1%	5%	3%	-3%
COc1ccc(OC)c(S(=O)(=O)NC2CCSc3ccccc32)c1 (configuration not stated)	20	44%	-1%	-7%	-21%	-7%
CN(CC(=O)Nc1cccc(F)c1)C(=O)COc1cccc2c1OC(C)(C)C2	i	-2%	0%	-1%	?	-8%
Cc1c(Nc2nc3ccccc3nc2NS(=O)(=O)c2cccc(Cl)c2)c(=O)n(-c2ccccc2)n1C	1	-3%	?	?	-24%	-1%
CC1CCN(C2=NC(=O)/C(=C/c3ccccc3F)S2)CC1	-99*	-3%	?	?	?	-4%
Cc1cc(N/N=C2/CCCc3ccccc32)nc2ccccc12	-9	-12%	?	?	10µM*	?
OCCNCc1cc(Br)ccc1OCc1ccccc1Cl	-59*	11%	?	?	21µM*	21µM*
COc1cccc(C(=O)n2nc(-c3cccnc3)nc2NCc2ccc(F)cc2)c1	/	/	/	/	?	-18%
COCc1ccc(C(=O)N2CCCC(Nc3ccc(C(C)C)cc3)C2)o1 (configuration not stated)	-13	-4%	1%	-1%	18µM*	?
COc1ccc(NC(=O)N2CCc3c([nH]c4ccc(OC)cc34)C2c2ccc(OC)cc2)cc1 (configuration not stated)	/	/	/	/	21µM*	?
COc1ccc(CCNC(=O)Nc2cc(F)c(F)cc2Cl)cc1OC	17	-9%	-1%	?	8.2µM*	23µM*
COc1cccc(-c2ncc3ccccc3c2COC(=O)c2ccccc2C(=O)O)c1	16	-61%[9.22 µM]	-1%	?	?	-26%
Cc1ccc(NC(=O)C2CCN(c3nnc(C)c4c(C)n(-c5ccccc5)nc34)CC2)c(Cl)c1	/	/	/	/	?	13µM*
CCOc1ccc(-c2nn(-c3ccc(F)cc3)c3c2cnc2ccc(F)cc23)cc1	/	/	/	/	6%	5%
NN(CCO)C(=S)Nc1ccc(Cl)cc1	-1	-1%	1%	5%	17%	1%
Cc1c(NC(=O)c2cc(-c3ccc(F)cc3)nc3ccccc23)c(=O)n(-c2ccccc2)n1C	-23	4%	?	1%	12µM*	?
SMILES	IL-1B inflam inh	SW480 rereplic	MCF10A rerep	Chronic BCR inh	TDP1 cell noCPT	DT40 TDP1 CPT
CCC1CCCCN1C(=O)CSc1nnc(-c2cccc(Cl)c2)o1 (configuration not stated)	-21	0%	-2%	?	23µM*	26µM*
Cc1cccc2sc(N(CCN3CCOCC3)C(=O)CCS(=O)(=O)c3ccccc3)nc12	-98*	?	?	?	21µM*	16µM*
CCCCCC(=O)N1CC2(CC)CN(C(=O)CCCCC)CC(CC)(C1)C2=O	3	-8%	-1%	8%	?	16µM*
CCOC(=O)[C@]12CCCC=C1N(Cc1ccccc1)C(=O)[C@H](CC(=O)N1CCN(C(=O)C3CC3)CC1)C2	-17	/	/	/	10%	2%
ON=C1c2ccccc2-c2ccccc21	-17	-9%	-2%	?	-27%	-27%
O=C(/C(=C/O)N=Nc1cccc(C(F)(F)F)c1)c1ccccc1	-95*	16%	?	-6%	?	?
CN(CC(=O)Nc1ccccc1C(F)(F)F)C(=O)c1ccc2c(=O)n3c(nc2c1)CCC3	-13	-5%	6%	0%	1%	-14%
O=[N+]([O-])c1nn(-c2ccccc2)n(O)c1=NCc1ccc2c(c1)OCO2	-5	4%	27%	16%	?	?
COc1ccccc1CNC(=O)c1ccc(N2CCCC2)c(NC(=O)NCc2ccc(F)cc2)c1	/	/	/	/	-28%	?
CCc1oc2ccccc2c1C(=O)c1cc(Br)c(O)c(Br)c1	27	-1%	7.3µM*	?	?	?
COC(=O)C[C@H]1c2cc(C(F)(F)F)ccc2S(=O)(=O)N1C(C)C	/	/	/	/	?	-8%
CN(C)c1ccc(/C=C/c2ccnc3c(N)cccc23)cc1	/	/	/	/	1.4µM*	2µM*
Cc1onc(NC(=O)c2ccc(Cl)cc2Cl)c1Br	-11	-3%	1%	0%	10µM*	?
O=C1CCCCC1C(O)(C(=O)c1ccccc1)c1ccccc1 (configuration not stated)	-23	/	/	/	?	1%
COc1ccc2c(c1)c1nnc(SC)nc1n2Cc1ccccc1	/	/	/	/	11µM*	10µM*
CCc1cccc(CC)c1NC(=O)CSc1nc2ccc(N3C(=O)C4C5C=CC(C5)C4C3=O)cc2s1 (configuration not stated)	-18	17%	?	?	18µM*	21µM*
COc1ccc(NC(=O)c2csc3c2CCCCC3)c(OC)c1	-175*	8%	?	?	?	-26%
